# From PMC3218832
# Key:
# Test in all cases: protein binding microarray; high values mean tight binding
# Conditions in all cases: dsDNA, one strand shown
# [1] = biological target: RELARELA (p65 homodimer) (Homo sapiens, UniProt Q04206 1-307)
# [2] = biological target: p50p50 homodimer (Homo sapiens, UniProt P19838 7-356)
# [3] = biological target: T1, p52p52 homodimer (Homo sapiens, UniProt Q00653 4-332)
# T1 sequence: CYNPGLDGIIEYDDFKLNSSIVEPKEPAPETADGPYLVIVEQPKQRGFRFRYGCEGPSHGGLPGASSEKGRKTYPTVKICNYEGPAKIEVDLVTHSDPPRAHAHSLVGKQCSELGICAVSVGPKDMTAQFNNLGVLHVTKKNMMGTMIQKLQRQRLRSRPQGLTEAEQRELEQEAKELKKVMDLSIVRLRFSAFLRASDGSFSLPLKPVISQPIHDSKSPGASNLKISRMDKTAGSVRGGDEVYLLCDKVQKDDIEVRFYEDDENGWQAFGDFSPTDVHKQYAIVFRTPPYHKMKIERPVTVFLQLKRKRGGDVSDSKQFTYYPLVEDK
# [4] = biological target: RELA (p65) subunit of heterodimer;p50 subunit (Homo sapiens;Homo sapiens, UniProt Q04206;P19838 1-307;7-356)
# Sequence of RELA (p65) subunit of heterodimer;p50 subunit (Q04206 1-307, chain 1 of 2): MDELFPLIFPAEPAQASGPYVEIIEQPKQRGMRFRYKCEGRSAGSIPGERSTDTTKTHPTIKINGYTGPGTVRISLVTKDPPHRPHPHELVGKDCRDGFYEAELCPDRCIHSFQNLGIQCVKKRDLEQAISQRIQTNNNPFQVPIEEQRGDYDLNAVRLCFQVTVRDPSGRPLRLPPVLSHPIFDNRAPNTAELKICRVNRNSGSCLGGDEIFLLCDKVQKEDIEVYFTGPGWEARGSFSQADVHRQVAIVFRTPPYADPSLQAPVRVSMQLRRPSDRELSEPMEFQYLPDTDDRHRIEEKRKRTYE
# Sequence of RELA (p65) subunit of heterodimer;p50 subunit (P19838 7-356, chain 2 of 2): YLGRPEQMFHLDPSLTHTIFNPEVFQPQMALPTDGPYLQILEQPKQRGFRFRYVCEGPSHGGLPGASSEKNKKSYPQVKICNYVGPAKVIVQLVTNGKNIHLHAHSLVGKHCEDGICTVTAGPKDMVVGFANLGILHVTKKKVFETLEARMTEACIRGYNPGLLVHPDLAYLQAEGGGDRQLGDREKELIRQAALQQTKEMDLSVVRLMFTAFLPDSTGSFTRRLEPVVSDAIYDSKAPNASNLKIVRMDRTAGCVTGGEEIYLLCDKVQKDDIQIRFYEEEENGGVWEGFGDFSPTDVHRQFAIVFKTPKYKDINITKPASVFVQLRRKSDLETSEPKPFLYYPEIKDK
# [5] = biological target: RELA (p65) subunit of heterodimer;p52 subunit (Homo sapiens;Homo sapiens, UniProt Q04206;Q00653 1-307;4-332)
# [6] = biological target: RELB subunit;p50 subunit (Homo sapiens;Homo sapiens, UniProt Q01201;P19838 120-401;7-356)
# [7] = biological target: T2, RELB subunit;p52 subunit (Homo sapiens;Homo sapiens, UniProt Q01201;Q00653 120-401;4-332)
# T2 sequence 1: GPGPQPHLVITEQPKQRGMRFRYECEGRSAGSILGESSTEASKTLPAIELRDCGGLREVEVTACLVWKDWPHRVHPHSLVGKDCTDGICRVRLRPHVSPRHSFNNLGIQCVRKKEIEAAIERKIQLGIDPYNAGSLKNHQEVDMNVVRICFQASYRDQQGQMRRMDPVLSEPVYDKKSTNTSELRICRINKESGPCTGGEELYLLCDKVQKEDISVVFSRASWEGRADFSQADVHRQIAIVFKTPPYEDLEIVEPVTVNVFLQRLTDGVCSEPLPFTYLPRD
# T2 sequence 2: T1 sequence
# [8] = biological target: C-Rel subunit;p50 subunit (Homo sapiens;Homo sapiens, UniProt Q04864;P19838 1-285;7-356)
# [9] = biological target: T3, C-Rel subunit;p52 subunit (Homo sapiens;Homo sapiens, UniProt Q04864;Q00653 1-285;4-332)
# T3 sequence 1: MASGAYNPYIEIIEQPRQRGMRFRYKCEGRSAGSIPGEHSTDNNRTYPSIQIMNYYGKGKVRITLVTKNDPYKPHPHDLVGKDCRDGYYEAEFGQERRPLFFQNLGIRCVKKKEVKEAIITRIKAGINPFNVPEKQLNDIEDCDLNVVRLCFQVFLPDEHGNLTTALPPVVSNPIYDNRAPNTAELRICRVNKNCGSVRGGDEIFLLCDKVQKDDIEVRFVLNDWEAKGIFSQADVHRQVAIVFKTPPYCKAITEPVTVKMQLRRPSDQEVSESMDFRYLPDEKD
# T3 sequence 2: T1 sequence
# Sequence of RELARELA (p65 homodimer) (Q04206 1-307): as the sequence (Q04206 1-307, chain 1 of 2) above
# Sequence of p50p50 homodimer (P19838 7-356): as the sequence (P19838 7-356, chain 2 of 2) above
Sequence,binding signal [1] [z-score],binding signal [2] [z-score],binding signal [3] [z-score],binding signal [4] [z-score],binding signal [5] [z-score],binding signal [6] [z-score],binding signal [7] [z-score],binding signal [8] [z-score],binding signal [9] [z-score]
AGAGACCTCCC,-0.639,-0.985,-0.531,-0.592,-0.789,-0.533,-0.671,-0.845,-0.997
GGGAATCTCCT,2.57,0.441,1.08,0.896,0.912,0.367,0.827,0.987,1.35
GAGAGATTCCC,1.47,0.649,0.325,0.844,0.545,0.433,0.292,0.909,0.551
GAAGAATCCCC,1.11,1.36,2.18,2.18,1.83,2.29,1.85,1.56,1.53
GGGATGGCCCC,-0.135,0.31,1.6,0.79,1.15,0.678,0.614,0.492,0.746
CAAAATGCCCT,0.196,-0.106,-0.35,-0.0537,-0.15,-0.464,-0.38,-0.13,-0.0299
GAGGGCCTCCT,-0.673,-1.05,-0.564,-0.901,-0.776,-0.873,-0.69,-1.21,-0.843
CAGATGACCCC,-0.4,-0.382,-0.355,-0.422,-0.386,-0.204,-0.302,-0.754,-0.39
GGAAGAGCCCT,-0.298,-0.632,-0.649,-0.191,-0.503,-0.91,-0.727,-0.606,-0.318
AAAGACTCCCT,-0.338,0.719,0.0106,0.327,0.161,0.395,0.156,-0.0953,0.0126
AAGTATGCCCC,0.441,0.0869,-0.0889,0.289,0.0585,0.197,0.2,0.628,0.354
GAAGACACCCC,-0.516,-0.135,-0.303,-0.324,-0.316,-0.183,0.105,-0.163,-0.242
AAATGGACCCC,-0.781,-0.458,-0.348,-0.532,-0.428,-0.448,-0.0987,-0.615,-0.473
GAATTCGCCCT,0.00849,-0.928,-0.505,-0.461,-0.517,-0.698,-0.722,-0.531,-0.36
GGAGGATCCCC,0.374,1.03,1.19,1.54,1.22,1.27,0.916,1.15,0.899
AAAAATTCCCC,3.28,1.42,2.98,2.27,2.54,2.96,2.46,2.04,2.78
CAGTGGCTCCC,-0.478,-1.44,-0.661,-0.743,-0.817,-0.932,-0.764,-1.22,-0.857
CGAGACGTCCT,-0.768,-1.33,-0.73,-1.16,-0.933,-1.07,-0.949,-1.55,-0.864
GAAGTTGTCCT,-0.136,-1.05,-0.601,-0.859,-0.716,-0.826,-0.62,-0.931,-0.642
AAATAAACCCT,-0.478,0.0209,0.172,-0.112,0.045,-0.326,-0.0813,-0.324,-0.00628

Sequence,binding signal [1] [z-score],binding signal [2] [z-score],binding signal [3] [z-score],binding signal [4] [z-score],binding signal [5] [z-score],binding signal [6] [z-score],binding signal [7] [z-score],binding signal [8] [z-score],binding signal [9] [z-score]
CGGGTATCCCC,1.9,0.854,2.48,1.84,2.01,0.893,1.59,1.64,2.53
GGAAACTCCCC,3.23,1.08,2.01,2.39,2.23,1.32,2.1,2.15,2.63
GGAGGGATCCT,-0.405,-1.1,-0.254,-0.619,-0.58,-0.707,-0.517,-1.01,-0.454
CAGTACGCCCT,-0.311,-1.79,-0.678,-0.914,-0.662,-0.89,-0.84,-1.25,-0.761
GGGGGGCCCCT,0.434,0.995,1.67,1.67,1.86,1.23,1.45,1.22,1.71
GAGGTGACCCC,-0.476,-0.386,-0.328,-0.534,-0.428,-0.385,-0.19,-0.788,-0.26
CAGTGGTCCCC,-0.00968,0.538,0.29,0.247,0.212,0.612,0.412,0.329,0.0114
GAATTGTCCCC,1.03,1.37,1.34,1.38,1.18,1.38,1.61,1.27,0.963
CAGGTGCTCCT,-0.953,-0.0506,0.0612,-0.571,-0.266,-0.45,-0.443,-1.31,-0.565
CAGTTACTCCT,-0.453,-1.22,-0.649,-0.763,-0.94,-0.976,-0.763,-1.08,-0.871
AAAGTCTCCCC,0.367,0.818,0.559,0.733,0.654,0.78,0.879,0.882,0.388
CGAATACCCCT,0.147,1.13,0.86,1.17,1.12,1.03,1.63,0.876,0.881
GAGAACTTCCT,0.439,-0.697,-0.718,-0.503,-0.731,-0.944,-0.781,-0.692,-0.645
AGGTATACCCT,-0.0429,-0.139,-0.102,-0.262,-0.241,-0.242,-0.17,-0.467,-0.258
GGAGTCTCCCC,1.17,0.531,0.409,1.27,0.997,0.547,0.514,0.822,0.954
GGAAGGGCCCC,-0.533,-0.314,-0.0891,0.16,0.159,-0.313,-0.107,-0.00222,0.327
AAGAGCATCCT,-0.702,-1.75,-0.753,-1.09,-1.17,-1.16,-0.978,-1.52,-1.15
CGGGATGCCCC,1.39,0.572,2.24,1.51,1.6,1.24,1.28,0.949,1.61
AAAGGGATCCC,0.0658,-0.302,0.0251,-0.128,-0.268,-0.184,-0.115,-0.213,-0.202
AAGTGCCTCCC,-0.0547,-1.21,-0.495,-0.501,-0.793,-0.787,-0.731,-1.1,-0.788

Sequence,binding signal [1] [z-score],binding signal [2] [z-score],binding signal [3] [z-score],binding signal [4] [z-score],binding signal [5] [z-score],binding signal [6] [z-score],binding signal [7] [z-score],binding signal [8] [z-score],binding signal [9] [z-score]
GAGATTTTCCT,1.17,-0.538,-0.404,-0.116,-0.119,-0.659,-0.507,0.14,0.077
AGAGGAGCCCC,-0.573,0.291,0.0479,-0.113,-0.0242,0.0681,0.0342,-0.0137,-0.225
GGGTTATCCCC,2.08,0.73,3.22,1.96,2.63,1.91,2.13,1.6,2.55
GAAAGGTTCCC,0.328,-0.486,-0.241,-0.184,-0.334,-0.203,-0.316,-0.141,-0.167
AAATTCATCCT,0.0684,-0.972,-0.568,-0.664,-0.9,-0.972,-0.72,-1.11,-0.904
AAATACGCCCT,0.0178,-0.886,-0.502,-0.594,-0.758,-1.09,-0.751,-0.684,-0.592
GAGTGACTCCC,-0.623,-0.849,-0.413,-0.796,-0.812,-0.601,-0.827,-0.837,-0.832
GAATGATCCCC,-0.194,0.816,0.548,0.936,0.697,0.943,0.595,0.665,0.409
GGGGTACTCCT,0.917,0.595,0.756,0.47,0.851,0.471,0.712,0.395,0.674
GAGATATCCCC,0.294,1.12,1.16,1.33,1.3,1.08,0.95,0.698,0.964
CAGGATATCCC,0.644,-0.266,-0.111,-0.14,-0.0926,-0.231,-0.211,-0.116,-0.032
CGATGTGTCCC,0.341,-0.155,0.228,0.0812,0.0701,-0.0289,0.0454,0.132,0.074
CGAATGTCCCC,0.531,1.1,0.861,1.09,1.07,1.07,1.17,1.01,0.868
CAATAATCCCT,-0.146,0.635,0.735,0.226,0.493,0.496,0.698,0.212,0.284
GGATGAACCCT,-0.273,-1.25,-0.595,-0.588,-0.76,-0.936,-0.814,-1.23,-0.571
CGGTGAGCCCC,-0.508,0.0715,-0.0385,-0.0467,0.0767,-0.0666,0.236,0.3,0.314
GGATAGGTCCC,-0.076,-0.336,0.0228,-0.276,-0.141,-0.137,-0.101,-0.467,-0.334
GGATTCATCCT,-0.727,-2.29,-0.817,-1.18,-0.991,-1.18,-0.967,-1.49,-0.792
CGGTACTCCCT,0.445,0.837,0.708,0.515,0.425,0.724,0.415,0.323,0.382
